Screening results (PubChem BioAssay)
Compounds with a hit are over-represented: about 3.4% of the library has one in this group of screens.
Vif inh = HIV Vif self-association inhibitors, primary screen, imaging, HEK293T, single point | HEK293T cells, Vif self-association by quenched fluorescence, 24 h | inhibition, % at 7.49 µM | actives 0.35% (n = 340,000) | AID 602346, 2012; in the data active means inhibition above about 50%, passing the limit was not always enough
HSF1 inhib = HSF1 inhibitors in luciferase reporter cells, primary screen, cell-based, NIH3T3, luminescence. NIH3T3-HGL HSE-luciferase, MG132-induced, luminescence 8 h; active compounds read low. activity change, negative = inhibition, % at 7.5 µM (by protocol). actives 0.77% (n = 300,000). AID 2098, 2009;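 active means more than half of replicate wells show activity change below -50%, luminescence cut by over half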;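 further: luciferase reports HSF-1 transcriptional activity via heat shock element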
HSF1 activator = HSF-1 activators, primary screen, NIH3T3-HGL cells, MG132 stress, luminescence, single point | NIH3T3-HGL HSF-1 luciferase reporter, 8 h; 100% = twice DMSO control signal | activation, % at 9 µM | actives 1.7% (n = 300,000) | AID 504408, 2011;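 active means mean replicate activation of at least 50% with a set share of replicates each reaching 50%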
esBAF inh = Bmi1 luciferase reporter increase in mESCs, primary screen, esBAF inhibitor project, mouse ES cells, Bmi1 luciferase knock-in, single point; 24 h; 100% = twice the neutral-well signal; reporter increase, % at 12.5 µM; actives 2% (n = 350,000); in the data active means activation above about 40%;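 further: a rise in the Bmi1 reporter signal indicates esBAF inhibition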
A number is an active result.

What do the screens show for `COc1ccc(O)c(-c2cc(-c3ccccc3Cl)[nH]n2)c1`?
Vif inh: inactive; HSF1 inhib: inactive; HSF1 activator: inactive; esBAF inh: 73.7

How did CCCC(=O)N1CCN(c2nc3ccc(Cl)cc3s2)CC1 do in these assays?
Vif inh: inactive; HSF1 inhib: inactive; HSF1 activator: inactive; esBAF inh: 52

Results for c1ccc(COc2ccc(-c3csnn3)cc2)cc1 ?
Vif inh: inactive; HSF1 inhib: inactive; HSF1 activator: inactive; esBAF inh: 47

What do the screens show for `O=C(C[C@@H]1C=C[C@@H](NC(=O)c2cccnc2)[C@@H](CO)O1)NCCN1CCCCC1`?
esBAF inh: inactive

How did COc1ccc(NC(=O)N[C@H]2C=C[C@H](CC(=O)NC3CCC3)O[C@H]2CO)cc1 do in these assays?
esBAF inh: inactive

What do the screens show for `CCc1c(C)nc(SCC(=O)c2cccs2)c(C#N)c1C`?
esBAF inh: 54

Results for O=C(Cn1cc(C(=O)c2ccco2)c2ccccc21)NC1CCCCC1 ?
Vif inh: inactive; HSF1 inhib: -87.0; HSF1 activator: inactive

What do the screens show for `O=C(c1ccccc1)c1cc(F)c(N2CCOCC2)cc1Cl`?
Vif inh: inactive; HSF1 inhib: inactive; HSF1 activator: inactive; esBAF inh: inactive

How did CCOCCCn1c(SCC(=O)NCc2ccco2)nc2c(sc3ccccc32)c1=O do in these assays?
Vif inh: inactive; HSF1 inhib: inactive; HSF1 activator: inactive; esBAF inh: inactive

Results for COc1cc2cnc(-c3ccccc3)cc2cc1OC ?
Vif inh: inactive; esBAF inh: inactive

Results for CSc1ccccc1OCc1cc(C(=O)N(C)Cc2ccc(C)o2)no1 ?
Vif inh: inactive; HSF1 inhib: inactive; HSF1 activator: 57.2; esBAF inh: 75.0

Results for Cc1ccc(NC(=O)c2ccc(OCC3CCCO3)cc2)cc1Cl (stereo unspecified) ?
Vif inh: inactive; esBAF inh: 78

Results for O=C(O)Cn1cnc2c(oc3ccccc32)c1=O ?
Vif inh: inactive; HSF1 inhib: inactive; HSF1 activator: inactive; esBAF inh: inactive

Results for O=C(Nc1ncc(Cc2cccc(Cl)c2)s1)c1cccs1 ?
HSF1 inhib: inactive; HSF1 activator: inactive; esBAF inh: 47

Results for Cc1noc(C)c1S(=O)(=O)Nc1ccc2c(c1)CC(=O)N([C@@H](C)CO)C[C@H](C)[C@H](CN(C)S(=O)(=O)c1ccccc1)O2 ?
esBAF inh: inactive

How did Cc1ccc2sc(NC(=O)C3CC3)nc2c1C do in these assays?
Vif inh: inactive; HSF1 inhib: inactive; HSF1 activator: inactive; esBAF inh: 63

Results for COc1ccc(-c2cc(C(=O)NCc3ccco3)c3ccccc3n2)cc1 ?
Vif inh: inactive; HSF1 inhib: inactive; HSF1 activator: 86; esBAF inh: inactive

What do the screens show for `c1ccc(CNc2ncnc3c2oc2ccccc23)nc1`?
Vif inh: inactive; HSF1 inhib: inactive; HSF1 activator: inactive; esBAF inh: 65

Results for O=C(Nc1ccccc1F)N1[C@H](CO)[C@@H]2c3ccccc3NC[C@@H]21 ?
esBAF inh: 63

What do the screens show for `Cc1cccc(-c2nc(C#N)c(N3CCCCCC3)o2)c1`?
Vif inh: inactive; HSF1 inhib: inactive; HSF1 activator: inactive; esBAF inh: 72.7

Results for Cc1ccn2c(=O)nc(SCC(=O)NCc3ccccc3)nc2c1 ?
Vif inh: inactive; HSF1 inhib: inconclusive; HSF1 activator: inactive; esBAF inh: inactive

Results for CC(=O)c1cc(CC=C(C)C)c(O)cc1O ?
Vif inh: inactive; HSF1 inhib: inactive; HSF1 activator: inactive; esBAF inh: inactive

How did Cc1cccc(CNC(=O)c2ccc3nc(Cc4ccccc4F)oc3c2)n1 do in these assays?
HSF1 inhib: inactive; HSF1 activator: inactive; esBAF inh: inactive

Results for O=C(O)C1=C[C@H](c2ccc3c(c2)OCO3)C[C@H](OCCCCO)O1 ?
Vif inh: inactive; HSF1 inhib: inactive; HSF1 activator: inactive; esBAF inh: inactive

What do the screens show for `S=C1c2ccccc2CN1c1ccccc1`?
Vif inh: inactive; HSF1 inhib: inactive; HSF1 activator: inactive; esBAF inh: inactive

How did O=C(Nc1ccc(OCc2ccccc2)cc1)c1ccccc1 do in these assays?
Vif inh: inactive; HSF1 inhib: inactive; HSF1 activator: inactive

Results for O=[N+]([O-])c1ccc2c(c1)nc1n2CCN(C2CCCCC2)C1 ?
Vif inh: inactive; HSF1 inhib: inactive; HSF1 activator: 53.5

How did Cc1cc(C)c2c(n1)sc1c(=O)n(CC(=O)c3ccccc3)cnc12 do in these assays?
Vif inh: inactive; HSF1 inhib: inactive; HSF1 activator: inactive; esBAF inh: 47

How did CCC1=C/C(=C/c2sc3ccccc3[n+]2CC)CC(C)(C)C1 do in these assays?
HSF1 inhib: inactive; HSF1 activator: inactive

What do the screens show for `CC(C)OC(=O)/C(=C/c1ccc2c(c1)c1ccccc1n2C)NC(=O)c1ccccc1`?
Vif inh: inactive; HSF1 inhib: inactive; HSF1 activator: inactive

How did O=C(NCC[C@@H]1CC[C@@H](NS(=O)(=O)c2cccc(F)c2)[C@H](CO)O1)C1CCOCC1 do in these assays?
esBAF inh: inactive

How did Cc1ccc(SCn2nnc3ccccc3c2=O)c(C)c1 do in these assays?
Vif inh: inactive; HSF1 inhib: inactive; HSF1 activator: 66

Results for COc1ccc2oc(C(=O)Nc3nnc(C)s3)c(C)c2c1 ?
Vif inh: inactive; esBAF inh: inactive

How did CCNS(=O)(=O)c1ccc(CCC(=O)NCc2ccc3c(c2)OCO3)cc1 do in these assays?
Vif inh: inactive; HSF1 inhib: inactive; HSF1 activator: 53.8; esBAF inh: inactive

How did CCOc1ccc(-c2nc(CSc3nnc(N)s3)cs2)cc1 do in these assays?
Vif inh: inactive; HSF1 inhib: inactive; HSF1 activator: 62; esBAF inh: 49

Results for O=C(NC1CC1)c1cc(=O)c2ccccc2o1 ?
Vif inh: inactive; HSF1 inhib: inactive; HSF1 activator: inactive; esBAF inh: inactive

What do the screens show for `CC1=NN(c2ccc([N+](=O)[O-])cc2)C(=O)/C1=C\N(C)C`?
Vif inh: inactive; HSF1 inhib: inactive; HSF1 activator: inactive

What do the screens show for `COc1ccc(-n2nnc3c(SC(C(C)=O)C(=O)N(C)C)ncnc32)cc1` (stereo unspecified)?
Vif inh: inactive; HSF1 inhib: inactive; HSF1 activator: inactive; esBAF inh: inactive

Results for Cc1ccnc(N(C(=O)c2cccs2)C(=O)c2cccs2)c1 ?
Vif inh: inactive; HSF1 inhib: inactive; HSF1 activator: inactive; esBAF inh: inactive

How did COc1ccc(NC(=O)N(C)C[C@@H]2Oc3c(NC(=O)C4CC4)cccc3C(=O)N([C@H](C)CO)C[C@@H]2C)cc1 do in these assays?
esBAF inh: inactive

What do the screens show for `CN1c2ccc(Br)cc2[C@H]2[C@H](CCN2C(=O)C2CCOCC2)[C@@H]1CO`?
esBAF inh: inactive
